Here are results for 40 compounds from PubChem BioAssay (NCATS).

Inconclusive results are not listed. Active and inactive are the calls of the source. Calls come from the whole dose curve; as a rule, active = well fitted cell-killing curve with a large enough effect; inconclusive = small, poorly fitted or top-dose-only effect, or effect the other way; inactive = no such curve, though single readings can be large or run the other way.
Potency is the fitted concentration of half-maximal effect.

The nature of the assay: Quantitative High-Throughput drug screen in 47 multiple myeloma cell lines against the NCATS MIPE library collection: SKMM1_PLB cell viability assay (AID 1919863). For viability: series mostly up to about 46 µM. Note: nearly all actives have a fitted effect of over 35% in size. Particulars: SKMM1 myeloma viability, CellTiter-Glo ATP, 48 h; viability: hits give low values. From the text:
PI: Beverly A. Mock Ph.D.
Laboratory of Cancer Biology and Genetics,
Center for Cancer Research, National Cancer Institute,
National Institute of Health, Bethesda, Maryland
Drug resistance and disease progression are common in multiple myeloma (MM) patients, underscoring the need for new therapeutic combinations. […] We hypothesized that effective combinations would reduce MYC expression and enhance p16 activity. […] These preclinical data identify potentially useful drug combinations for evaluation in drug-resistant MM and reveal potential mechanisms of combined drug sensitivity.
Described herein is the primary MIPE qHTS used to cherrypick compounds. Validated compounds were then further tested for potential synergistic activiy.
[1] Peat TJ, Gaikwad SM, Dubois W, Gyabaah-Kessie N, Zhang S, Gorjifard S, Phyo Z, Andres M, Hughitt VK, Simpson RM, Miller MA, Girvin AT, Taylor A, Williams D, D'Antonio N, Zhang Y, Rajagopalan A, Flietner E, Wilson K, Zhang X, Shinn P, Klumpp-Thomas C, McKnight C, Itkin Z, Chen L, Kazandijian D, Zhang J, Michalowski AM, Simmons JK, Keats J, Thomas CJ, Mock BA. Drug combinations identified by high-throughput screening promote cell cycle transition and upregulate Smad pathways in myeloma. Cancer Lett. 2023 Aug 1;568:216284. doi: 10.1016/j.canlet.2023.216284. Epub 2023 Jun 24. PMID: 37356470; PMCID: PMC10408729.
SEQUENCE No. (e.g., 1, 2, 3, etc.); […] (e.g., Cells, Incubation, Reagent, etc.); VALUE and DESCRIPTION.
1; Cells; 5 uL; white, solid bottom 1536-well Greiner assay plate.
2; Compounds; 23 nL; Kalypsis pin tool (Wako USA) equipped with a 1536-well pin head to transfer to the assay plates.
3; Incubation; 48 hours; 37C incubation.
4; Reagent;5uL; CellTiter Glo (Promega).
5; Detector; 425V; Luminescence; Viewlux PerkinElmer.
NOTES (numbers refer to Sequence numbers above)
1. The cell-based screening methods employed in this study were like those previously published. Briefly, the corresponding myeloma cell lines were screened in 1,536-well plates with 500 cells, 5-uL per well for inhibition of cell viability (assessed by measuring ATP levels with CellTiterGlo).
2. NCATS MIPE 4.0 library of approved and investigational drugs were added using the Kalypsis pin tool. Wells treated with DMSO only for 100% viability and media only for 0% viability were used as controls.
3. The assay plates were covered and incubated for 48 hours in a 37C, 5% CO2 incubator with controlled humidity.
4. After 48 hours, CellTilter-GloTM luminescent substrate mix (Promega) reagent was added to the assay plate and plates we incubated for 5 min at room temperature.
5. Signal was measured as median relative luminescence units on a ViewLux (PerkinElmer) multiplate reader.
[1] Heske CM, Davis MI, Baumgart JT, Wilson K, Gormally MV, Chen L, Zhang X, Ceribelli M, Duveau DY, Guha R, Ferrer M, Arnaldez FI, Ji J, Tran HL, Zhang Y, Mendoza A, Helman LJ, Thomas CJ. Matrix Screen Identifies Synergistic Combination of PARP Inhibitors and Nicotinamide Phosphoribosyltransferase (NAMPT) Inhibitors in Ewing Sarcoma. Clin Cancer Res. 2017 Dec 1;23(23):7301-7311. doi: 10.1158/1078-0432.CCR-17-1121. Epub 2017 Sep 12. PMID: 28899971; PMCID: PMC6636827.
For orientation: In ATP-based viability assays light output follows the ATP content of the culture.
As to `CC(O)=C(C#N)C(=O)Nc1cc(Br)ccc1Br`, the Potency was 20.9 µM (active).
As to `Cc1ccccc1-n1c(Cn2cnc3c(N)ncnc32)nc2cccc(C)c2c1=O`, the Potency is 0.526 µM (active).
By viability is commonly meant a read-out of living cells in per cent, often relative to untreated cells. Consider `CN(C)NC(=O)CCC(=O)O`, for which the viability is 111% (inactive).
For `C=C[C@@H]1CN2CCC1C[C@H]2[C@H](O)c1ccnc2ccccc12` (stereo not given in full), the Potency is 20.9 µM (active).
Regarding `O=c1cccc2n1CC1CNC[C@H]2C1`, the viability was 142% (inactive).
In the case of `C=CCON=C(C[C@H]1O[C@@H]2O[C@]3(C)CC[C@@H]4[C@H](C)CC[C@@H]([C@H]1C)[C@@]24OO3)[C@H]1O[C@@H]2O[C@]3(C)CC[C@H]4[C@H](C)CC[C@@H]([C@@H]1C)[C@@]24OO3`, the Potency was 0.264 µM (active).
For the compound `O=C(Oc1ccc([N+](=O)[O-])cc1)N1CCN(Cc2cccc(Oc3ccccc3)c2)CC1`, the viability was 117% (inactive).
With `N=c1c2c(-c3ccccc3)c(-c3ccccc3)n(Cc3ccccc3)c2ncn1C1CCC(O)CC1` (stereo not given), the Potency is 16.6 µM (active).
Consider `CC(=O)OCC1=C(C(=O)O)N2C(=O)[C@@H](N)[C@@H]2SC1`, for which the viability was 121% (inactive).
For the compound `CC(C)(O)C=CC(=O)[C@](C)(O)[C@H]1[C@H](O)C[C@]2(C)[C@@H]3CC=C4[C@@H](C=C(O)C(=O)C4(C)C)[C@]3(C)C(=O)C[C@@]12C`, the Potency was 2.64 µM (active).
As to `C[C@]12CC[C@H](O)CC1=CC[C@H]1[C@H]3CCC(=O)[C@@]3(C)CC[C@@H]12`, the viability is 106% (inactive).
Turning to `Cc1ccccc1-n1c(Cn2ncc3c(N)ncnc32)nc2cccc(C)c2c1=O`, the Potency is 5.26 µM (active).
On the same count and under the same terms, for `CN1CCN(c2ccc([N+](=O)[O-])c3no[n+]([O-])c23)CC1` the value was 18.7 µM (active).
As to `C=C[C@@H]1CN2CCC1C[C@@H]2[C@@H](O)c1ccnc2ccccc12` (stereo not given in full), the Potency was 23.5 µM (active).
Still for that read-out and setting: for `CO[C@H]1CCC(O[C@H]2C[C@H]([C@]3(C)CC[C@]4(C[C@H](O)[C@@H](C)[C@@H]([C@@H](C)C=C(C)C(=O)[C@H](C)C[C@H](C)C(=O)O)O4)O3)O[C@]3(O[C@@H]([C@H]4O[C@@](O)(CO)[C@H](C)C[C@H]4C)C[C@H]3C)[C@H]2C)O[C@H]1C` (stereo not given in full) the value was 1.18 µM (active); for `Cc1c(C(=O)Nc2cccc(C(F)(F)F)c2)cc(-c2ccccc2)n1CCCN1CCOCC1`, 26.4 µM (active).
As to `CCOC(=O)c1cncn1[C@H](C)c1ccccc1`, the Potency is 7.43 µM (active).
In the case of `CN[C@@H]1Cc2cccc3[nH]c(=O)n(c23)C1`, the viability is 93.2% (inactive).
In the case of `COc1ccc2c(c[n+](C)c3c4cc5c(cc4ccc23)OCO5)c1OC`, the Potency is 5.9 µM (active).
Consider `C[C@@H]1O[C@@H](O[C@@H]2C=C3CC[C@@H]4[C@@H](CC[C@]5(C)[C@H](c6ccc(=O)oc6)CC[C@@]45O)[C@@]3(C)CC2)[C@H](O)[C@H](O)[C@H]1O`, for which the Potency is 0.0235 µM (active).
For `Cc1[nH]nc2ccc(-c3cncc(OC[C@@H](N)Cc4c[nH]c5ccccc45)c3)cc12`, the Potency is 5.9 µM (active).
Same read-out and setting: the figure for `Cc1c(C(=O)c2cccc3ccccc23)c2cccc3c2n1[C@H](CN1CCOCC1)CO3` is 23.5 µM (active); for `c1ccc(CCCN2CCN(CCOC(c3ccccc3)c3ccccc3)CC2)cc1` it is 20.9 µM (active); for `CC[C@H]1C=CC=CC[C@@H](C)[C@H](O)[C@@](C)(O)C(=O)[C@@H](C)[C@H](O)[C@@H](C)C(=O)[C@@H](C)[C@H](O)[C@@H](C)C=CC(=O)O[C@@H]2[C@@H](C)[C@H](CC1)O[C@]1(CC[C@H](C)[C@H](C[C@@H](C)O)O1)[C@H]2C` it is 20.9 µM (active).
On to `C[C@@H]1[C@H](O)[C@@H](C)C=CC=CCCC=CC=CC=CC=C[C@H](O[C@H]2O[C@@H](C)[C@H](O)[C@@H](N)[C@@H]2O)CC2O[C@](O)(C[C@@H](O)[C@H](O)CC[C@@H](O)C[C@@H](O)C[C@@H](O)CC(=O)O[C@H]1C)C[C@H](O)[C@H]2C(=O)O`, for which the viability was 120% (inactive).
In the case of `O=C(Nc1ccncc1)C(=O)c1cn(Cc2ccc(Cl)cc2)c2ccccc12`, the Potency was 0.418 µM (active).
For the compound `CC(=O)N(C)c1cccc(-c2ccnc3c(C(=O)c4cccs4)cnn23)c1`, the viability was 119% (inactive).
Take `C[C@]12Cc3cn[nH]c3C[C@@H]1CC[C@@H]1[C@H]2CC[C@@]2(C)[C@H]1CC[C@]2(C)O`: the Potency was 3.32 µM (active).
For the compound `O=C1C=CC[C@@H]2[C@H]3CCCN4CCC[C@@H](CN12)[C@@H]34`, the viability was 117% (inactive).
The same measure, in the same setting: for `CC(=Cc1csc(C)n1)[C@@H]1C[C@H]2O[C@]2(C)CCC[C@H](C)[C@@H](O)[C@@H](C)C(=O)C(C)(C)[C@@H](O)CC(=O)O1` the value was 69.9% (inactive).
On to `CN1[C@H]2CC(O)C[C@H]1[C@H]1O[C@H]12` (stereo not given in full), for which the Potency is 23.5 µM (active).
As for `COCC1(CO)C(=O)C2CCN1CC2` (stereo not given), the Potency is 6.62 µM (active).
`CCN1CCN(C(=O)Cc2ccc(Nc3ncc(F)c(Nc4ccc(C(=O)Nc5ccccc5Cl)cc4)n3)cc2)CC1`: the Potency was 9.35 µM (active).
Still for that read-out and setting: the figure for `CC[C@@]1(O)C(=O)OCc2c1cc1n(c2=O)Cc2cc3ccccc3nc2-1` is 0.235 µM (active).
As for `C[C@@H]1CC[C@@]2(OC1)O[C@H]1C[C@H]3[C@@H]4CC=C5C[C@@H](O[C@@H]6O[C@H](CO)[C@@H](O[C@@H]7O[C@@H](C)[C@H](O)[C@@H](O)[C@@H]7O)[C@H](O)[C@@H]6O[C@@H]6O[C@@H](C)[C@H](O)[C@@H](O)[C@@H]6O)CC[C@]5(C)[C@@H]4CC[C@]3(C)[C@@H]1[C@H]2C`, the Potency was 2.35 µM (active).
For `c1cc2c(cc1[C@H]1OC[C@H]3[C@H]1CO[C@H]3c1ccc3c(c1)OCO3)OCO2`, the viability was 134% (inactive).
`C[C@@H]1CC[C@H]2[C@@H](C)C(=O)O[C@@H]3O[C@@]4(C)CC[C@H]1[C@]32OO4`: the viability was 103% (inactive).
On the same count and under the same terms, the figure for `COC1=C[C@@H]2[C@@H]3Cc4ccc(OC)c(O)c4[C@]2(CCN3C)CC1=O` is 132% (inactive).
For `CC=C(C)C(=O)O[C@H]1C(C)=C2[C@@H]3OC(=O)[C@@](C)(O)[C@@]3(O)[C@@H](OC(=O)CCC)C[C@](C)(OC(C)=O)[C@@H]2[C@@H]1OC(=O)CCCCCCC`, the Potency is 0.105 µM (active).
Regarding `CC=C(C)C(=O)N[C@@H](c1ccccc1)[C@@H](O)C(=O)O[C@H]1C[C@@]2(O)[C@@H](OC(=O)c3ccccc3)[C@@H]3[C@]4(OC(C)=O)CO[C@@H]4C[C@H](O)[C@@]3(C)C(=O)[C@H](OC(C)=O)C(=C1C)C2(C)C`, the viability is 60.8% (inactive).
